A short description of assay [1]: compound effects on lung adenocarcinoma cell viability – A549, calcein-AM fluorescence, 48 h, basal, profiling panel (AID 1162). Note: test concentration not given here. To be noted: higher = more signal.
Assay [2] in a line: compound effects on differentiated 3T3-L1 adipocyte viability – cell-based, 3T3-L1 adipocytes, calcein-AM fluorescence, 48 h, basal, profiling panel (AID 1163). Note: test concentration not given here. Particulars: 3T3-L1 adipocytes viability, higher = more signal.
A short description of assay [3]: compound effects on hepatocellular carcinoma cell viability – HepG2, calcein-AM fluorescence, 48 h, basal, profiling panel (AID 1164). Note: test concentration not given here. Particulars: higher = more signal.
Assay [4] is described as follows: compound effects on multiple myeloma cell viability – MM1S, calcein-AM fluorescence, 48 h, basal, profiling panel (AID 1165).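 Note: viability of MM1S multiple myeloma cells under basal unstimulated conditions; test concentration not given here.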 Particulars: higher = more signal.
The nature of assay [5]: calcein-AM signal in unstimulated myeloma cells – cell-based, calcein-AM fluorescence, 48 h, PK04 Diversity Set, profiling panel (AID 1166).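 Note: cells grown under basal conditions without added stimulus; test concentration not given here.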 To be noted: RPMI8226 myeloma viability, higher = more signal.
A short description of assay [6]: JC-1 mitochondrial signal, unstimulated HepG2 cells – cell-based, JC-1 fluorescence, 24 h, 100 nL compound, profiling panel (AID 1167). Note: test concentration not given here. To be noted: HepG2 mitochondrial potential, higher = more signal.
The nature of assay [7]: JC-1 mitochondrial signal, unstimulated adipocytes – cell-based, JC-1 fluorescence, 3T3-L1 adipocytes, 24 h, 100 nL compound, profiling panel (AID 1168). Note: test concentration not given here. Particulars: JC-1 mitochondrial fluorescence, higher = more signal, called active from +8 up or from −8 down.
Assay [8] is described as follows: JC-1 mitochondrial signal, unstimulated myeloma cells – cell-based, JC-1 fluorescence, RPMI8226, 24 h, 100 nL compound, profiling panel (AID 1169). Note: test concentration not given here. To be noted: JC-1 mitochondrial potential fluorescence, higher = more signal.
Assay [9] can be described thus: JC-1 mitochondrial signal, unstimulated MM1S myeloma – cell-based, JC-1 fluorescence, 24 h, 100 nL compound, profiling panel (AID 1170). Note: test concentration not given here. To be noted: MM1S mitochondrial potential, higher = more signal.
The nature of assay [10]: resazurin metabolic signal in A549 cells – cell-based, resazurin fluorescence, 24 h, PK04 Diversity Set, profiling panel (AID 1171). Note: test concentration not given here. To be noted: A549 viability, higher = more signal, called active from +8 up or from −8 down. For orientation: The colour change of resazurin is a common sign of viable cells or microbes.
Assay [11] is described as follows: resazurin metabolic signal in HepG2 cells – cell-based, resazurin fluorescence, 24 h, PK04 Diversity Set, profiling panel (AID 1172). Note: test concentration not given here. Particulars: HepG2 viability, higher = more signal.
Assay [12] is described as follows: budding yeast growth changes without added modifier – OD600, strain BY4716, 24 h, basal condition, primary screen (AID 1173). Particulars: S. cerevisiae BY4716 growth, OD600, 24 h; higher = more signal, called active from +8 up or from −8 down.
Assay [13] in a line: viability profiling in MM1S myeloma cells – cell-based, resazurin fluorescence, basal, 24 h, PK04 Diversity Set, profiling panel (AID 1174). Note: test concentration not given here. To be noted: higher = more signal, called active from +8 up or from −8 down.
In assay [14] the target is Dihydroorotate dehydrogenase (quinone), mitochondrial (Plasmodium falciparum (isolate 3D7)) (UniProt Q08210). Briefly: inhibition of P. falciparum DHODH – biochemical, C-terminal His tag, absorbance 600 nm, primary screen (AID 1175).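 Note: recombinant parasite enzyme with a five histidine tag at its C terminus; test concentration not given here.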 To be noted: PfDHODH enzyme, DCIP absorbance 600 nm; higher = more signal, called active from +8 up or from −8 down.
The nature of assay [15]: inhibition of PAO1 biofilm formation – strain PAO1, LB-PBS medium, absorbance 600 nm, primary screen (AID 1176). Note: test concentration not given here. Particulars: P. aeruginosa PAO1 growth/biofilm, A600, 12 h; higher = more signal.
Assay [16] can be described thus: growth modulation of vineyard yeast isolate – strain RM11-1a, OD600, basal, 24 h, primary screen (AID 1177).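 Note: cultures grown under basal conditions with no added stressor; test concentration not given here.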 To be noted: S. cerevisiae RM11-1a growth, OD600, 24 h; higher = more signal, called active from +8 up or from −8 down.
Assay [17] can be described thus: growth of efflux-deficient E. coli DRC39 – strain DRC39, OD650, 24 h, E. coli filamentation inducers, primary screen (AID 1178).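 Note: growth measured as culture turbidity by optical density at 650 nm; test concentration not given here.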 To be noted: E. coli DRC39 acrAB, higher = more signal, called active from +8 up or from −8 down.
Assay [18] can be described thus: growth of efflux-deficient E. coli DRC39 – strain DRC39, OD650, 48 h, E. coli filamentation inducers, primary screen (AID 1179).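 Note: screen aims at cell division blockers that make cells filament.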 To be noted: E. coli DRC39 delta-acrAB growth, higher = more signal, called active from +8 up or from −8 down.
Assay [19] in a line: viability profiling in RPMI8226 myeloma cells – cell-based, resazurin fluorescence, basal, 24 h, PK04 Diversity Set, profiling panel (AID 1180).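 Note: RPMI8826 multiple myeloma cell line at 5000 cells per well; test concentration not given here.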 To be noted: higher = more signal.
Assay [20] addresses E3 ubiquitin-protein ligase XIAP (Homo sapiens) (UniProt P98170). Briefly: small molecules binding XIAP protein – biophysical, small-molecule microarray, fluorescence 635 nm, primary screen (AID 1181).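 Note: score merges 667 nm emission and signal to noise over triplicate slides.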 To be noted: higher = more signal.

The source made the active and inactive calls. Unless noted, the rule behind the calls is not given here.

Dihydroorotate dehydrogenase (quinone), mitochondrial (Plasmodium falciparum (isolate 3D7)), sequence (Q08210 whole entry, looked up): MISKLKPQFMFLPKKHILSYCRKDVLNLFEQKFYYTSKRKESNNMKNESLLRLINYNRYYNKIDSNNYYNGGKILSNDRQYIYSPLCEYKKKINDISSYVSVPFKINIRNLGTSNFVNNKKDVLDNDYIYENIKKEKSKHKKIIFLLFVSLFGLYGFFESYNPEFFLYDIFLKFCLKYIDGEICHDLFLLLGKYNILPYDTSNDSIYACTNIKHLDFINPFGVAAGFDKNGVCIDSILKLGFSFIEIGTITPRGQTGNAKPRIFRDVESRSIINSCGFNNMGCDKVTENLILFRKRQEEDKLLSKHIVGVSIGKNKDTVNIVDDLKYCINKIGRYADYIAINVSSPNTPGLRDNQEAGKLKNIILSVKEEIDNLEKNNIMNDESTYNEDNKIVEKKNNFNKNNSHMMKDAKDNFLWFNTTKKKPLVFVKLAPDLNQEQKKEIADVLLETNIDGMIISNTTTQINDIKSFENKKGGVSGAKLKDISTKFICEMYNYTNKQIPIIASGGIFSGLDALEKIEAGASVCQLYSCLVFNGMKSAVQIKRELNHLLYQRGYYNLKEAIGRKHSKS
E3 ubiquitin-protein ligase XIAP (Homo sapiens), sequence (P98170 whole entry, looked up): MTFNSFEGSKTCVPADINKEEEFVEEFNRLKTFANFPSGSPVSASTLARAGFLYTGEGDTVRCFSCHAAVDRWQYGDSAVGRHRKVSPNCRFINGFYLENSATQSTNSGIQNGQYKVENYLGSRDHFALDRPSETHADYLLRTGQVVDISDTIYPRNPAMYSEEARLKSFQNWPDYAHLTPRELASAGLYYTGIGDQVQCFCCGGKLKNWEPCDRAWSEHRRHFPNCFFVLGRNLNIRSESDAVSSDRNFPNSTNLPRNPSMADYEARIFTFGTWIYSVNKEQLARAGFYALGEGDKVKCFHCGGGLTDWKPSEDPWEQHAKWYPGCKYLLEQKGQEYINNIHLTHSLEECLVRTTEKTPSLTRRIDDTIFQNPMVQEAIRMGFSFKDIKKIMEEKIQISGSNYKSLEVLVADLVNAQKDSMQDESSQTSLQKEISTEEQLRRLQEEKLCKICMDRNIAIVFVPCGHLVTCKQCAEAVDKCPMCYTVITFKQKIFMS

On to `COc1cc2c(cc1O)C(c1ccc(CN3CCCC3)cc1)N(C)CC2` (stereo not given), for which the z-score was 0.105 in [1]; -0.582 in assay [2]; 0.339 in assay [3]; 0.752 in assay [4]; 0.0578 in assay [5]; 0.224 in assay [6]. Further, the z-score is 0.585 (inactive) in assay [7]; 0.224 in [8]; -0.699 in [9]; -1.18 (inactive) in [10]; -0.392 in assay [11]; 0.447 (inactive) in assay [12]. For the same molecule, the z-score was -1.36 (inactive) in assay [13]; -0.255 (inactive) in [15]; 0.697 (inactive) in [16]; 0.0615 (inactive) in assay [17]; 0.382 (inactive) in [18]; -0.891 in [19]. The composite z-score in assay [14] was -0.65 (inactive); in assay [20] it was 0.415.
`[N-]=[N+]=NCc1ccccc1[C@H]1OC(c2ccc(OCCCO)cc2)=N[C@@]1(CCS(=O)(=O)c1ccccc1)C(=O)NCc1ccccc1`: the z-score in assay [1] is 2.47; in assay [2], -0.0706; in assay [3], 1.35; in assay [4], -0.65; in assay [5] it was 0.414; in assay [6], -0.627. Also, the z-score in [7] is -0.0258 (inactive); in [8], -1.02; in assay [9], -0.531; in [10], 1.73 (inactive); in [11], 1.18; in assay [12] it was 0.879 (inactive). In addition, the z-score in assay [13] is -0.0789 (inactive); in assay [15] it was -0.4 (inactive); in assay [16], 2.19 (inactive); in assay [17], 1.01 (inactive); in [18], 0.536 (inactive); in assay [19], 0.032. In addition, the composite z-score in [14] is 0.786 (inactive); in assay [20], 0.129.
For the molecule `C=C(/C(=C/C[C@@H](OC(C)=O)c1ccc(CO)o1)c1cc(C(=O)OC)ccc1OC)C(C)C`, the z-score in [1] was 1.62; in assay [2], -0.634; in assay [3], 0.377; in [4], -0.998; in assay [5] it was 0.0028; in [6], -0.241. Moreover, the z-score in assay [7] was -0.298 (inactive); in assay [8] it was -0.544; in assay [9] it was -1.2; in assay [10], -0.0571 (inactive); in assay [11] it was -0.0187; in [12], -0.367 (inactive). In addition, the z-score in [13] is -0.912 (inactive); in [15] it was 0.731 (inactive); in assay [16], 0.4 (inactive); in assay [17], 0.769 (inactive); in assay [18] it was 0.533 (inactive); in assay [19], -0.0967. In addition, the composite z-score in [14] was -0.805 (inactive); in [20] it was 0.146.
Turning to `COc1ccc(C#Cc2ccc3c(c2)[C@]2(C(=O)N3)[C@H](c3ccc(OCCO)cc3)N3[C@H](c4ccccc4)[C@H](c4ccccc4)OC(=O)[C@H]3[C@@H]2C(=O)N2CCc3cc(OC)c(OC)cc3C2)cc1`, the z-score was 0.0926 in [1]; 0.485 in assay [2]; 0.477 in [3]; -1.25 in assay [4]; 0.343 in [5]; 0.37 in assay [6]. The z-score in assay [7] was 3.73 (inactive); in [8], -1.23; in [9], -1.49; in assay [10] it was -0.0906 (inactive); in assay [11], 0.36; in assay [12], 2.06 (inactive). The z-score in assay [13] is -0.224 (inactive); in assay [15], 2.68 (inactive); in assay [16], 2.33 (inactive); in assay [17], -0.479 (inactive); in [18], -0.324 (inactive); in assay [19], 0.0844. Further, the values for the composite z-score in assay [14] and in assay [20] were -1.84 (inactive) and 0.107, respectively.
